# Hits are enriched below; roughly 8.7% of the tested compounds scored in any of these assays.
# Sfp PPTase inh: qHTS Assay for Inhibitors of Bacillus subtilis Sfp phosphopantetheinyl transferase (PPTase); AID 1490, 2009; Potency, µM, for inactives: largest response in the series, negative = inhibition, most hits filed as inhibitors; actives 3.5% (n = 310,000); Biochemical Sfp PPTase activity, qHTS;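 note: the enzyme is Sfp with the accession as filed and its product quenches rhodamine fluorescence; 0% = enzyme reaction without inhibitor and -100% = no enzyme wells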
#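 After 15 min at room temperature with compound, 15 nM Sfp received 5 uM rhodamine-CoA plus 12.5 uM BHQ-2-ybbR (50 mM Hepes pH 7.6, 10 mM MgCl2). Rate came from the fluorescence difference over 30 min, ex 525/em 598 nm.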
# G9a inh: qHTS Assay for Inhibitors of Histone Lysine Methyltransferase G9a; Potency, µM (titrated, usually from 102 µM), for inactives: top-dose activity, negative = inhibition, hits mostly inhibitors; actives 8.8% (n = 350,000); AID 504332, 2011; G9a H3K9 monomethylation, AlphaScreen, 2 h; Histone-lysine N-methyltransferase EHMT2 (Homo sapiens), Q96KQ7; note: % is set by controls: 0 for no effect and ±100 for the full control effect; nearly all actives have a fitted effect of over 75% in size
#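 Readings reflect AlphaScreen signal from monomethyl-H3K9 antibody detection. HMT at 20 nM; substrate b-H3K9 500 nM; cofactor SAM 20 uM; 2 h RT reaction; compounds tested as titrations in qHTS with 15 min preincubation.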
# JMJD2A Tudor: qHTS Assay for Inhibitors of JMJD2A-Tudor Domain | Potency, µM (highest dose often 114 µM), inactives show top-dose activity change, negative = inhibition, actives largely listed as inhibitors | actives 4.4% (n = 390,000) | Lysine-specific demethylase 4A (Homo sapiens), O75164 | AlphaScreen JMJD2A-Tudor / H3K4me3 peptide binding; note: % is set by controls: 0 for no effect and ±100 for the full control effect; nearly all actives have a fitted effect of over 50% in size
# BAZ2B block: qHTS Assay for Inhibitors of BAZ2B. Potency, µM (series often up to 114 µM), inactives show at the highest dose activity change, negative = inhibition, usual class: inhibitors. AID 504333, 2011. actives 4.4% (n = 360,000). Bromodomain adjacent to zinc finger domain protein 2B (Homo sapiens), Q9UIF8. AlphaScreen BAZ2B-H3K14Ac peptide displacement; note: % is set by controls: 0 for no effect and ±100 for the full control effect; nearly all actives have a fitted effect of over 60% in size
#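 Complex of BAZ2B and biotin-H3K14Ac (50 nM apiece) forms over 30 min at RT, then faces library compounds up to 110 uM for another 30 min; AlphaScreen beads added, 20 min dark incubation, luminescence read.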
# ALOX12 inh: Primary qHTS assay for inhibitors of human arachidonate 12S-lipoxygenase (ALOX12): Round 2; Potency, µM (top dose mostly 108 µM), without a hit: at the highest dose activity change, negative = inhibition, actives largely listed as inhibitors; purified 12hLO, xylenol orange hydroperoxide absorbance; actives 1.1% (n = 580,000); Polyunsaturated fatty acid lipoxygenase ALOX12 (Homo sapiens), P18054; note: % is set by controls: 0 for no effect and ±100 for the full control effect
# Target sequence (P18054 whole entry, looked up): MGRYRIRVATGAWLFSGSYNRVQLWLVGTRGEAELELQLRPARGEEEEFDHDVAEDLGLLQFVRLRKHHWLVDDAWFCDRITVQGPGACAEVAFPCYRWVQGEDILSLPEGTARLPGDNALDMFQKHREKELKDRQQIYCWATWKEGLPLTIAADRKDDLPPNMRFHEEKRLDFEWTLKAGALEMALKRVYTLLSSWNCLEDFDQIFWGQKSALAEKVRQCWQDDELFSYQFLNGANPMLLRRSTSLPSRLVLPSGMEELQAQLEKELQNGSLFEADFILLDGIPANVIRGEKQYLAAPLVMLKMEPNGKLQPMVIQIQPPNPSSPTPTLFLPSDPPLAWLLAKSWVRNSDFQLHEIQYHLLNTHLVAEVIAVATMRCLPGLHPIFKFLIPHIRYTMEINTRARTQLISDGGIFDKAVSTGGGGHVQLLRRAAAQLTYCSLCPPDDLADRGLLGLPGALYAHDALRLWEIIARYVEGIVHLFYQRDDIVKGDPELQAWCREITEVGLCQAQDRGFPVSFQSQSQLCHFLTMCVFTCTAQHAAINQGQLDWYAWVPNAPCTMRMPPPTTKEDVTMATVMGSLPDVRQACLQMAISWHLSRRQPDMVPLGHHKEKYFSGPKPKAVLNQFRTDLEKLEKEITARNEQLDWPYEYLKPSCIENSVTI
#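 Hydroperoxide product was detected by ferrous iron/xylenol orange as the 573 to 405 nm absorbance ratio. Arachidonic acid at 40 uM (final) was turned over for 30 min at room temperature by 150 nM human 12hLO, pH 7.0 Hepes buffer, after 15 min compound preincubation.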
# HP1b chromo inh: HTS for Inhibitors of HP1-beta Chromodomain Interactions with Methylated Histone Tails | Potency, µM (titrated, usually from 114 µM), for the others: at the highest dose activity change, negative = inhibition, usual class: inhibitors | AlphaScreen HP1-beta / biotin-H3K9me3 peptide binding | Chromobox protein homolog 1 (Homo sapiens), P83916 | actives 0.56% (n = 390,000); note: nearly all actives have a fitted effect of over 70% in size
#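 AlphaScreen: HP1-beta (50 nM) preformed 30 min with biotin-H3(1-18)K9me3 peptide (50 nM) in PBS pH 7.4, 0.01% Tween-20. Compound added for 30 min at RT, then streptavidin donor/nickel chelate acceptor beads (10 ug/mL) for 30 min.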
# Starred values were filed as active, the others as inactive; ? = inconclusive; / = no result shown; ! = repeats disagree; [ ] = remark or other dose. Calls come from the whole dose curve; as a rule, active = well fitted curve in the direction sought with a large enough effect; inconclusive = small, poorly fitted or top-dose-only effect, or another doubt; inactive = no such curve, though single readings can be large; an effect the other way counts as inactive or inconclusive. Potency is the fitted concentration of half-maximal effect.
SMILES,Sfp PPTase inh,G9a inh,JMJD2A Tudor,BAZ2B block,ALOX12 inh,HP1b chromo inh
Cc1cccc(C(=O)NNS(=O)(=O)c2ccccc2[N+](=O)[O-])c1,6%,?,?,-7%,?,8%
COc1cccc(C(=O)OC(C)CN2CCCC2)c1 (stereo not drawn),17%,9%[59 µM],16%,-2%,0%,16%
COC(=O)c1cccc(NC(=S)Nc2cccc(Cl)c2Cl)c1,10%,5%[59 µM],10%,-2%,-22%,11%
O=[N+]([O-])c1ccc(CN2CCSCC2)cc1,-27%,25µM*,1.6µM*,71µM*,-21%,25µM*
CCCCC(=O)Nc1ccc(-c2nc3cc(CC)ccc3o2)cc1,/,/,/,/,12%,/
COc1ccc(C)cc1NC(=O)C(Sc1nnc(Nc2cc(C)ccc2OC)s1)c1ccccc1 (stereo not drawn),5%,3.5µM*,?,-34%,-12%,6%
COc1ccc(-c2cc3c(cn2)CN(CCc2ccccc2)CCN3)cc1OC,/,/,/,/,72%[176 µM],/
COc1ccc(C(=O)N2CCN(c3oc(-c4cccs4)nc3C#N)CC2)cc1OC,/,/,/,/,26%,/
Cc1ccc2[nH]c(=O)c(CN(Cc3nnnn3C3CCCC3)C3CCCCC3)cc2c1,-11%,-3%[59 µM],-9%,7%,?,37%
O=C(NCC12CC3CC(C1)CC(CNC(=O)c1ccc(Cl)cc1)(C3)C2)c1ccc(Cl)cc1,/,/,/,/,-1%,/
Cc1c(Cl)cnc(NC(=O)COC(=O)c2cc3c(s2)CCC(C)C3)c1Cl (stereo not drawn),9%,35µM*,-18%,3%,-9%,10%
CCOc1cccc2sc(N(CCN(C)C)C(=O)/C=C/c3cccs3)nc12,-16%,-15%,45µM*,?,/,-10%
O=C(N/N=C/c1ccccn1)c1cc[n+]([O-])cc1,/,/,/,/,3%,/
CCn1cc(C(=O)O)c(=O)c2cnc(N3CCN(C(=S)NC(=O)c4ccc(Cl)cc4)CC3)nc21,28%,?,-3%[11.4 µM],-13%,/,50%
COc1ccc(S(=O)(=O)NCc2ccc3c(c2)cc(C)n3C)cc1,-9%,71µM*,?,-36%,-14%,-19%
O=C(CN1C(=O)/C(=C/c2c(F)cccc2Cl)Oc2ccccc21)NCc1ccco1,40µM*,-10%,/,-2%,/,/
Cc1ccc(CN2CCc3nn(Cc4ccccc4)c(=O)n3CC2)nc1,/,/,/,/,42%,/
O=[N+]([O-])c1ccc2nc(SCc3cn4ccccc4n3)[nH]c2c1,11%,10µM*,-19%,2%,18%,18%
COc1ccc(C2SCC(=O)N2c2nc3ccccc3s2)cc1 (stereo not drawn),-3%,43%,9%,0%,2%,75%
Cc1ccc(Nc2nc(NCC3CC3)nc3ccsc23)c(C)c1,/,/,/,/,40µM*,/
CCCNC(=O)N1CC(Oc2ccc(-c3nc(-c4ccccc4)no3)cc2)C1,/,/,/,/,22%,/
Cc1csc(N2CCN(c3cc4c(cc3Cl)nc(-c3ccncc3)n4CCCN3CCCC3)CC2)n1,?,10µM*,56µM*,?,-18%,3%
CCN1CCN(C(=O)Nc2cccc3ccccc23)CC1,0%,40µM*,-1%,?,0%,21%
Cc1ccc(NC2=C(Cl)C(=O)OC2NC(=O)c2ccccc2)cc1 (stereo not drawn),3%,26%[59 µM],-8%[57.1 µM],-5%,5%,15%
Nc1ccc2c(c1)C(=O)c1ccccc1-2,/,/,?,/,0%,?
SMILES,Sfp PPTase inh,G9a inh,JMJD2A Tudor,BAZ2B block,ALOX12 inh,HP1b chromo inh
Cc1nn(-c2nc3c(c(=O)n(Cc4c(F)cccc4Cl)c(=O)n3C)n2C)c(C)c1C,/,/,/,/,2%,/
O=C(O)CCN1C(=O)/C(=C2\C(=O)N(Cc3ccc(F)cc3)c3ccccc32)SC1=S,-12%,16µM*,25µM*,2.5µM*,?,28µM*
CC(OC(=O)c1cccs1)C(=O)NCCc1ccccc1 (stereo not drawn),18%,14%,-7%,6%,-16%,0%
Cc1nn(Cc2ccc(C(=O)Nc3nccs3)cc2)c(C)c1Cl,-24%,45µM*,-28%,-1%,0%,32%
COc1ccc(N2CCN(CCCNC(=O)c3nnc(Cc4ccc(F)cc4)o3)CC2)cc1,/,-51%[59 µM],-8%,35µM*,-20%,7%
O=C(Nc1nnc(-c2ccco2)o1)c1cc(-c2ccccc2)nc2ccccc12,/,/,/,/,-14%[57.4 µM],/
Cc1[nH]n(-c2ncc(-c3ccccc3)s2)c(=O)c1C(c1ccc(Br)cc1)C(C#N)C#N (stereo not drawn),56µM*,?,50µM*,35µM*,25µM*,40µM*
COc1cc(C2NC(=S)NC(c3ccccc3)=C2C(C)=O)cc(Cl)c1OCC(=O)O (stereo not drawn),89µM*,/,-14%,-5%,?,13%
CC1CCc2[nH]c3ccc(C(=O)N(C)CC(=O)Nc4ccccc4Cl)cc3c2C1 (stereo not drawn),/,50µM*,?,?,?,-37%
CC(=O)/C(C=Nc1cc(C(F)(F)F)ccc1Cl)=C(/C)O,/,/,/,/,-24%,/
COc1ccc2oc(C)c(C(=O)NN)c2c1,-18%,10µM*,-23%,-11%,0%,24%
Cc1nc(/C(=N/O)C(N)=O)cs1,56µM*,13µM*,-15%[11.4 µM],50µM*,?,9%
C=CCn1c(=S)[nH]c2sc3c(c2c1=O)CCC3,-11%,3.2µM*,-32%,-5%,?,12%
